# Records with an inconclusive call do not appear. Entries that show only a call come without a potency. A number with no mark means an inactive call. Activity calls are given as the source filed them. Calls come from the whole dose curve; as a rule, active = well fitted curve in the direction sought with a large enough effect; inconclusive = small, poorly fitted or top-dose-only effect, or another doubt; inactive = no such curve, though single readings can be large; an effect the other way counts as inactive or inconclusive.
# Legend:
# [1] = target: Rap guanine nucleotide exchange factor 3 (Homo sapiens) (UniProt O95398); experiment: Confirmatory qHTS for antagonist of cAMP-regulated guanine nucleotide exchange factor 3 (EPAC1) (AID 1645880); details: EPAC1 Rap1B-BODIPY-GDP exchange, fluorescence; activity, negative = inhibition: at 115 µM (top of the series); note: nearly all actives have a fitted effect of over 55% in size; note: potency is the fitted concentration of half-maximal effect
# Rap guanine nucleotide exchange factor 3 (Homo sapiens), sequence (O95398 whole entry, looked up): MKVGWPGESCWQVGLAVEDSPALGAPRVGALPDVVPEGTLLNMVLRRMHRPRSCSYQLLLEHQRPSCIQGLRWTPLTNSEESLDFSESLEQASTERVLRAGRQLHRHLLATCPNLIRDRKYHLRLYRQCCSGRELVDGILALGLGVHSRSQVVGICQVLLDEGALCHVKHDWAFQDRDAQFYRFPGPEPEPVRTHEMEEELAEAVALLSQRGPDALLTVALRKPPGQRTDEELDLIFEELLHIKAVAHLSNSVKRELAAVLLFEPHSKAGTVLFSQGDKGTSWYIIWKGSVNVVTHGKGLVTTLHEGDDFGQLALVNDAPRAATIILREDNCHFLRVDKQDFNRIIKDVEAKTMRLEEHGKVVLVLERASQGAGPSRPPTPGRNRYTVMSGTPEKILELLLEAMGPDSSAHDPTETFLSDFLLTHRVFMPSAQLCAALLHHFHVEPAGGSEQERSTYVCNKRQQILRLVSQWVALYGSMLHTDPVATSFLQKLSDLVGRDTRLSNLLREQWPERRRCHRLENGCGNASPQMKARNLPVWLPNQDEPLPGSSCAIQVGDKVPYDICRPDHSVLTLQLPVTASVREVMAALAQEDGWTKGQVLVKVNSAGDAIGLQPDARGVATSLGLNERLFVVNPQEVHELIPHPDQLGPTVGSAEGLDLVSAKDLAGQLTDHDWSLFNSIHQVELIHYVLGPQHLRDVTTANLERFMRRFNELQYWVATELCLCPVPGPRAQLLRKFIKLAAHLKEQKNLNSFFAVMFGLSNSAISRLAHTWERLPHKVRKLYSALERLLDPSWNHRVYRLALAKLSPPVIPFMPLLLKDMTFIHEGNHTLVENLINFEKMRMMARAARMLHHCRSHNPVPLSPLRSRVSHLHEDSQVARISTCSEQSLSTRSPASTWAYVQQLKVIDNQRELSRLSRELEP
# Summary of the method: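 Nucleotide exchange uses 100 nM EPAC1, 250 nM RAP1B-BODIPY-GDP and 50 uM GDP, with compounds in a concentration-titration series. After 5 min at room temperature, fluorescence (480 nm ex/540 nm em) is read every 5 min for 30 min. Data are normalized to control ATA and DMSO.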
# [2] = target: Rap guanine nucleotide exchange factor 3 (Homo sapiens) (UniProt O95398); experiment: Confirmatory qHTS for agonist of cAMP-regulated guanine nucleotide exchange factor 3 (EPAC1) (AID 1645881); details: EPAC1 Rap1B BODIPY-GDP exchange fluorescence; series mostly up to 154 µM;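 note: EPAC1 catalysed release of BODIPY-GDP from Rap1B seen as fluorescence loss; nearly all actives have a fitted effect of over 75% in size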
# [3] = target: Rap guanine nucleotide exchange factor 4 (Homo sapiens) (UniProt Q8WZA2); experiment: Confirmatory qHTS for agonist of cAMP-regulated guanine nucleotide exchange factor 4 (EPAC2) (AID 1645884); details: EPAC2 GEF activity, Rap1B-BODIPY-GDP fluorescence; series mostly up to 154 µM;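 note: nucleotide exchange releases bodipy-GDP from Rap1 and this lowers its fluorescence; nearly all actives have a fitted effect of over 65% in size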
# Rap guanine nucleotide exchange factor 4 (Homo sapiens), sequence (Q8WZA2 whole entry, looked up): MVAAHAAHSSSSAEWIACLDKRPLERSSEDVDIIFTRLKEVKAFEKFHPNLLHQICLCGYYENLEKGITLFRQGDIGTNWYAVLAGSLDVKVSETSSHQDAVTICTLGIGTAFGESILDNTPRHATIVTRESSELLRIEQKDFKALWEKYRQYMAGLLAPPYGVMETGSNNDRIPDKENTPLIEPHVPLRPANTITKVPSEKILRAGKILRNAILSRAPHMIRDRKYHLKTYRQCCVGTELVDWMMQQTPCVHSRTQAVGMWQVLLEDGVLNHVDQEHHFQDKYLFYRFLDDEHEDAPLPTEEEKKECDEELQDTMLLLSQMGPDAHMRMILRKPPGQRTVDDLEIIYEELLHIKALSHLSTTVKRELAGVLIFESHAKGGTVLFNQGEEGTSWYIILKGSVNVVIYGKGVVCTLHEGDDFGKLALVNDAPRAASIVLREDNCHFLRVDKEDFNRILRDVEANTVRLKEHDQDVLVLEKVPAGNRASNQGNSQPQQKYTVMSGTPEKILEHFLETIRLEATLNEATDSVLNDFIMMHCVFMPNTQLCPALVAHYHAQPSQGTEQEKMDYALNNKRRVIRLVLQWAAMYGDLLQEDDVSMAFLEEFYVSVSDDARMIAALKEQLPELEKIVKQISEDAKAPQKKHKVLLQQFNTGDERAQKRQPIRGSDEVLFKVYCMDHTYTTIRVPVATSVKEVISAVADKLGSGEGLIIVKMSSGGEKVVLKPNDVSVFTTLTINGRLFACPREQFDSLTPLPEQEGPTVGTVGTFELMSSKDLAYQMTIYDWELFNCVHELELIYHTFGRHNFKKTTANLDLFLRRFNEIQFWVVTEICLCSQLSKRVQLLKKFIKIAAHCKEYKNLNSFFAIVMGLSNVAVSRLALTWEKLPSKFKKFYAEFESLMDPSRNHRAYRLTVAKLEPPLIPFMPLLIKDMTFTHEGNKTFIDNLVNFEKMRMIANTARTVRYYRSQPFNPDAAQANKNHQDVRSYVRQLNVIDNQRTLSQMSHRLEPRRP
# [4] = target: Rap guanine nucleotide exchange factor 4 (Homo sapiens) (UniProt Q8WZA2); experiment: Confirmatory qHTS for antagonist of cAMP-regulated guanine nucleotide exchange factor 4 (EPAC2) (AID 1645885); details: EPAC2 Rap1B-BODIPY-GDP exchange fluorescence, biochemical; series mostly up to 12.7 µM; note: nearly all actives have a fitted effect of over 25% in size; note: potency is the fitted concentration of half-maximal effect
# [5] = target: Rap guanine nucleotide exchange factor 3 (Homo sapiens) (UniProt O95398); experiment: Counterscreen qHTS for antagonist of cAMP-regulated guanine nucleotide exchange factor 3 (EPAC1) (AID 1645888); details: Rap1B-BODIPY-GDP nucleotide exchange, fluorescence; series mostly up to 154 µM;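 note: fluorescence loss as bound BODIPY-GDP is released from Rap1B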
# Summary of the method: (§1)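 Rap1B-BODIPY-GDP 250 nM + GDP 50 uM; cpds 7-pt, final 9.74 nM–152 uM (activator mode) or from 7.32 nM upwards (inhibitor mode); RT; FI 480/540 nm at 5 and 30 min, then ± cAMP, reread.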
# [6] = target: Rap guanine nucleotide exchange factor 3 (Homo sapiens) (UniProt O95398); experiment: Counterscreen qHTS for agonist of cAMP-regulated guanine nucleotide exchange factor 3 (EPAC1) (AID 1645889); details: EPAC1 Rap1B-BODIPY-GDP exchange, fluorescence; series mostly up to 154 µM; note: nearly all actives have a fitted effect of over 40% in size; note: potency is the fitted concentration of half-maximal effect
# Summary of the method: as §1
SMILES,Potency [1],Potency [2],activation [3],Potency [4],"activity change, negative = inhibition [5]",activation [6],Potency [3],Potency [5],Potency [6],outcome [4]
O=C(CSC1=NCCS1)N1N=C(c2cccs2)CC1c1ccc(F)cc1 (stereo unspecified),inactive,inactive,"6.13% [at 17.1 µM, percent relative to cAMP agonist control]",inactive,4.6% [at 30.8 µM],21.2% [at 30.8 µM],,,,
CCOC(=O)N1CCN(C(=O)C(C)(C)Oc2ccc(Cl)cc2)CC1,inactive,inactive,"3.62% [at 17.1 µM, percent relative to cAMP agonist control]",0.239 µM (active),6.37% [at 30.8 µM],21.9% [at 30.8 µM],,,,
Cc1cc(C)c2cccc(N)c2n1,inactive,inactive,"3.77% [at 17.1 µM, percent relative to cAMP agonist control]",inactive,8.48% [at 30.8 µM],7.96% [at 30.8 µM],,,,
COc1cccc(C(=O)NC(=S)N2c3ccccc3CC2C)c1OC (stereo unspecified),inactive,inactive,"5.75% [at 17.1 µM, percent relative to cAMP agonist control]",inactive,-1.25% [at 30.8 µM],14.2% [at 30.8 µM],,,,
CCc1ccc(C(=O)c2cn(CC(=O)Nc3cccc(OC)c3)c3ccc(OC)cc3c2=O)cc1,53.6 µM (active),inactive,,inactive,,,inactive,inactive,inactive,
O=C(O)C1CC(=O)N(c2ccc(OCc3c(F)cccc3Cl)cc2)C1 (stereo unspecified),inactive,inactive,,inactive,,,inactive,inactive,inactive,
C/C(=N\NS(=O)(=O)c1ccccc1)c1cc(Cl)cc(Cl)c1O,33.8 µM (active),inactive,,21.3 µM (active),,,inactive,inactive,inactive,
COc1cc(NC(=O)C2CCCCC2)c(OC)cc1NC(=O)CN1CCCCC1,inactive,inactive,"4.14% [at 17.1 µM, percent relative to cAMP agonist control]",inactive,-6.17% [at 30.8 µM],11.1% [at 30.8 µM],,,,
CCOC(=O)c1c(-c2ccc(OC)cc2)csc1/N=C/C1=C(O)CCCC1=O,inactive,inactive,"4.43% [at 17.1 µM, percent relative to cAMP agonist control]",inactive,-7.43% [at 30.8 µM],11.3% [at 30.8 µM],,,,
O=C(CNC(=O)c1sc2ccccc2c1Cl)NCc1cccc(C(F)(F)F)c1,inactive,inactive,,inactive,,,inactive,inactive,inactive,
C[C@H]1CN([C@@H](C)CO)C(=O)CCCn2cc(nn2)CO[C@@H]1CN(C)S(=O)(=O)c1ccc(-n2cccn2)cc1,inactive,inactive,,inactive,,,inactive,inactive,inactive,
COc1ccc(Cl)cc1-n1c(=S)sc2c(=O)[nH]c(SCC(=O)NCCC(C)C)nc21,15.1 µM (active),inactive,,inactive,,,inactive,inactive,inactive,
Cc1ccc(S(=O)(=O)N2CC(C(=O)O)=CC[C@H]2c2ccc(Cl)cc2)cc1,inactive,inactive,,inactive,,,inactive,inactive,inactive,
CCN1CCN(c2ccc(S(=O)(=O)N3CCCCC3)cc2NC(=O)C(C)Oc2ccc(F)cc2)CC1 (stereo unspecified),inactive,inactive,,inactive,,,inactive,inactive,inactive,
O=C(C1=C(O)C(=O)N(c2nc3ccc(Cl)cc3s2)C1c1ccco1)c1ccco1 (stereo unspecified),16.9 µM (active),inactive,,inactive,,,inactive,inactive,inactive,
O=C(CC(=O)NC1CCCCC1)N/N=C/c1ccc(Cl)cc1,inactive,inactive,,inactive,,,inactive,inactive,inactive,
CC(=O)Nc1c(C)nn(-c2ccccc2)c1N1CCC(C(=O)NCc2cccc(F)c2)CC1,inactive,inactive,,inactive,,,inactive,inactive,inactive,
CSc1ccc(CCNC(=O)c2csc3c2CCCCC3)cc1,inactive,inactive,,,,,inactive,inactive,inactive,inactive [at 12.7 µM]

SMILES,Potency [1],Potency [2],activation [3],Potency [4],"activity change, negative = inhibition [5]",activation [6],Potency [3],Potency [5],Potency [6],outcome [4]
Cc1ccc(S(=O)(=O)NN2C(=O)/C(=C/c3cccnc3)SC2=S)cc1,42.6 µM (active),inactive,,inactive,,,inactive,inactive,inactive,
Cc1ccc(S(=O)(=O)NCCC(=O)N2CCC(Cc3ccccc3)CC2)cc1,inactive,inactive,"3.1% [at 17.1 µM, percent relative to cAMP agonist control]",inactive,-15.5% [at 30.8 µM],8.49% [at 30.8 µM],,,,
CCCCn1c(N)c(N(CCOC)C(=O)c2cccc(S(=O)(=O)N(C)c3ccc(C)cc3)c2)c(=O)[nH]c1=O,inactive,inactive,"-4.77% [at 17.1 µM, percent relative to cAMP agonist control]",inactive,3.57% [at 30.8 µM],14.6% [at 30.8 µM],,,,
CCCCn1cc2c(c1-c1ccccc1Br)c(=O)n(C)c(=O)n2C,inactive,inactive,,inactive,,,inactive,inactive,inactive,
O=C(c1cc(-c2ccc(Cl)cc2)nc2ccccc12)N1CCC1,inactive,inactive,,inactive,,,inactive,inactive,inactive,
O=C(Nc1ncccc1O)c1ccc2c(c1)OCCO2,inactive,inactive,"2.78% [at 17.1 µM, percent relative to cAMP agonist control]",inactive,6.79% [at 30.8 µM],22.4% [at 30.8 µM],,,,
COC(=O)c1cc2ccsc2n1Cc1cccc(F)c1,inactive,inactive,,inactive,,,inactive,inactive,inactive,
COc1cccc(/C=N/NC(=O)c2cc3cc([N+](=O)[O-])ccc3s2)c1O,35.5 µM (active),inactive,"10.9% [at 17.1 µM, percent relative to cAMP agonist control]",inactive,-2.63% [at 30.8 µM],26.8% [at 30.8 µM],,,,
Cc1[nH]n(-c2ccccc2)c(=O)c1C(c1ccc(C(=O)O)cc1)c1c(C)[nH]n(-c2ccccc2)c1=O,inactive,inactive,,inactive,,,inactive,inactive,1.78 µM (active),
COc1ccc(/C=N\NC(=O)c2cc3c(ccc4ccccc43)o2)cc1O,inactive,inactive,"5.26% [at 17.1 µM, percent relative to cAMP agonist control]",inactive,0.0783% [at 30.8 µM],29.4% [at 30.8 µM],,,,
N#Cc1c(-c2cccs2)nc(SCc2ccc(Cl)cc2)[nH]c1=O,42.6 µM (active),inactive,,inactive,,,inactive,inactive,inactive,
O=C(COc1ccccc1/C=C\c1[nH]c(=O)[nH]c(=O)c1[N+](=O)[O-])Nc1ccccc1,10 µM (active),inactive,"2.16% [at 17.1 µM, percent relative to cAMP agonist control]",inactive,2.03% [at 30.8 µM],7.06% [at 30.8 µM],,,,
CCC(C)(C)NC(=O)C(c1ccccn1)N(C(=O)c1csnn1)C1CCCCC1 (stereo unspecified),inactive,inactive,,inactive,,,inactive,inactive,inactive,
CSc1ccccc1NC(=O)CN(c1ccccc1)S(=O)(=O)N(C)C,inactive,inactive,,inactive,,,inactive,inactive,inactive,
COc1ccc(-c2cc(C(F)(F)F)nc(SCC(=O)N3CCCCC3C)n2)cc1OC (stereo unspecified),inactive,inactive,,,,,inactive,inactive,inactive,inactive [at 12.7 µM]
Cc1cccc(C)c1Nc1nn2c(=O)c3cc4c(cc3nc2s1)OCO4,inactive,inactive,,inactive,,,inactive,inactive,inactive,
O=C(c1ccccc1)c1coc2ccc(O)c(Cl)c12,inactive,inactive,"4.32% [at 17.1 µM, percent relative to cAMP agonist control]",inactive,-20.3% [at 30.8 µM],44.7% [at 30.8 µM],,,,
O=C(O)CSc1cc(C(=O)c2ccccc2O)cn2c(=O)c3c(-c4ccccc4)csc3nc12,inactive,inactive,"-8.3% [at 17.1 µM, percent relative to cAMP agonist control]",inactive,-7.65% [at 30.8 µM],17.9% [at 30.8 µM],,,,

# Source: PubChem BioAssay (NCATS)
